In the library only some 12% were active in any assay of this set; here they are far more common.
Sm TGR inh – blocks Schistosoma mansoni thioredoxin glutathione reductase. purified TGR, DTNB reduction, TNB absorbance 405 nm. Potency, µM (series often up to 114 µM), inactives show at the highest dose activity change, negative = inhibition, actives largely listed as inhibitors. 360,000 tested, 3% active. AID 485364; active = well fitted inhibition curve with a large enough effect; inconclusive = small, poorly fitted or top-dose-only effect; inactive = no such curve, though single readings can be large or run the other way; note: potency is the fitted concentration of half-maximal effect; % is set by controls: 0 for no effect and ±100 for the full control effect; nearly all actives have a fitted effect of over 60% in size
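TGR 20 nM + NADPH 100 uM (dispensed conc.), cpd preinc 15 min RT; start with NADPH (500 uM addition) then DTNB (15 mM addition). Kinetic TNB absorbance, 405 nm filter. Four-parameter Hill fit across titration.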
FMDV inh – blocks foot and mouth disease virus | FMDV antiviral cell-based qHTS | Potency, µM (highest dose often 57.9 µM), inactives show at the top dose activity change, negative = inhibition, most hits filed as inhibitors | 410,000 tested, 1.2% active | AID 1159524; calls by dose curve; tested in HEK293T cells; note: read-out not given here; potency is the fitted concentration of half-maximal effect; % is set by controls: 0 for no effect and ±100 for the full control effect; nearly all actives have a fitted effect of over 45% in size
Shiga toxin inh – blocks Shiga toxin action in Vero cells; 290,000 tested, 9.2% active; Vero cells, Shiga toxin protein synthesis inhibition reporter; inhibition, % at 38.7 µM; in the data active = inhibition mostly above about 28%, no sharp cut-off; inactive = mostly below about 43%; note: 0% is about no effect
Cycloheximide cs – counter-screen for Shiga toxin inhibitors: cycloheximide protein synthesis inhibition; cell reporter, cycloheximide protein synthesis inhibition counterscreen; max response, %; 300,000 tested, 12% active; AID 2314; in the data active = max response mostly above about 13%, no sharp cut-off; inactive = mostly below about 14%; note: read at 38.3 µM for the half of the compounds with a filed dose; 0% is about no effect
The depositor's hits bear a star; i = inactive; ? = inconclusive; nt = no result given.

SMILES	Sm TGR inh	FMDV inh	Shiga toxin inh	Cycloheximide cs
Cc1ccccc1OCCN1C(=O)C(=O)c2cccc(C)c21	-5%	-2%	-9	-1
O=C(N/N=C/c1c(O)n(Cc2ccccc2)c(=O)[nH]c1=O)c1ccccc1O	25µM*	7%	6	16*
O=C(CN1C(=O)NC2(CCCC2)C1=O)Nc1cccc(Cl)c1Cl	-4%	-6%	8	-2
Cc1ccc(-c2nc(NCc3ccco3)n(S(C)(=O)=O)n2)cc1	2%	55%	-8	-2
Cc1ccc(Nc2sc(C(=O)c3ccccc3)c(N)c2S(=O)(=O)c2ccccc2)c(C)c1	?	-23%	nt	nt
COc1cc(CN(C)Cc2cc(=O)oc3cc(C)c(Cl)cc23)ccc1OC(F)F	-3%	?	50*	22
CCCCNC(=O)c1cc(-c2ccc(OC)cc2)on1	6%	61%	194*	52*
Cc1cc(NCCCn2ccnc2)n2nc(-c3ccc(Cl)cc3)cc2n1	nt	12%	57	20*
O=C(N/N=C/c1sc(=O)n(-c2ccccc2)c1Cl)c1ccccc1	?	22%	76*	28*
CCc1ccccc1NC(=O)c1cccc(NC(=O)/C=C/c2ccco2)c1	20µM*	-14%	105*	69*
CCC(=O)N1CCN(c2cc(C)ccc2C)CC1	2%	-7%	-10	4
CCc1ccccc1NC(=O)c1sc(-n2nc(C)c(Cc3ccc4c(c3)OCO4)c2C)nc1C	2%	-21%	nt	nt
CCC(C)(C)NC(=O)C1CCN(S(=O)(=O)c2c(C)noc2/C=C/c2ccc(C)cc2)CC1	-2%	-14%	nt	nt
Cc1ccc(-c2nc(N)sc2-c2ccc(C)cc2)cc1	7%	?	-18	-4
O=C(CSc1nc2c([nH]c3ccccc32)c(=O)n1-c1cccc(Cl)c1)c1ccccc1	5%	-18%	nt	nt
CC(=O)Nc1nc2cc(C(N)=O)ccc2s1	1%	-9%	nt	nt
COc1ccccc1N/N=C/c1ccc2c(c1)OCO2	?	41%	45	39*
CSCCCNC(=S)N1CCc2ccccc2C1	-7%	21%	74	29*
CCOc1cccc(C(=O)NC(=S)Nc2cccc(NC(=O)c3ccccc3Cl)c2)c1	-23%	-20%	24	14*
CCOC(=O)c1ccc(NC(=S)N2CCSC2c2ccc(Br)cc2)cc1 (stereo not given)	-3%	2%	16	13*
Cc1nn(C)c(C)c1/C=C(/C(=O)C(C)(C)C)n1cncn1	?	-15%	17	-1
Cc1nn(CCCC(=O)Nc2cccc(F)c2)c(=O)c2c1sc1ccccc12	-3%	-17%	nt	nt
Cc1ccccc1Cn1cc(NC(=O)c2cc(-c3ccco3)on2)cn1	-15%	26%	61*	19
O=c1c2cc(NC(=S)NCc3cccnc3)ccc2nc2n1CCCCC2	56µM*	17%	69	22*
Cc1ccc(Cl)cc1NC(=O)Nc1nnc(N(C)Cc2ccccc2)s1	-7%	-10%	nt	nt
SMILES	Sm TGR inh	FMDV inh	Shiga toxin inh	Cycloheximide cs
Cn1c(-c2ccc3nc(N)sc3c2)nc2cc(N)ccc21	-12%	23%	6	21*
CCS(=O)(=O)N1N=C(c2cccs2)CC1c1cc2cc(C)ccc2nc1Cl (stereo not given)	-13%	52%	58	32*
Cc1cc(C)n2nc(C(=O)NCC3Cc4cccc(-c5ccc(S(C)(=O)=O)cc5)c4O3)cc2n1 (stereo not given)	nt	34%	nt	nt
Cc1cccc(/C(N)=N/OC(=O)CCc2ccccc2)c1	8%	nt	52*	32*
Nc1ccccc1O	?	-6%	nt	nt
O=C(Nc1ccc(CN2CCOCC2)cc1)c1cc2ccccn2n1	-7%	-66%	38*	22*
CCCC(=O)N1c2ccccc2[C@@H](N(C(C)=O)c2ccccc2)C[C@H]1C	0%	-23%	-15	0
COc1ccc(NC(=S)N2CCC(c3ccc(C)cc3)C2)cc1 (stereo not given)	0%	21%	41	14*
Cc1ccc2c(CC(=O)Nc3c(C(=O)Nc4cccc(Cl)c4)oc4ccccc34)coc2c1C	3%	0%	nt	nt
O=C(COc1ccc(Cl)cc1)Nc1ccc(C(=O)NCc2cccnc2)cc1	8%	14µM*	-7	-2
Cc1cc(C)n2ncc(/C(N)=N/OC(=O)c3ccccc3F)c2n1	2%	-7%	50*	25*
CCCCCCSc1cccc(-c2nc3ccc(C)cn3c2NCc2ccccc2)c1	-2%	?	nt	nt
Cc1cc(NC(=O)COC(=O)C2COc3ccccc3O2)no1 (stereo not given)	1%	-12%	7	1
Cc1ccc(/C=C/c2nc3ccccc3s2)s1	4%	?	29	24*
CC(C)c1ccc(S(=O)(=O)N2CCN(CC(=O)Nc3ccc(Cl)cc3F)CC2)cc1	-10%	-23%	nt	nt
NC(=O)c1cccc(N=Cc2cc(Cl)cc(Cl)c2O)c1	nt	-9%	-10	7
COc1ccc(-c2cccc(-c3cc(=O)oc4cc5c(cc34)OCO5)c2)cc1	nt	-2%	i	30*
CCCN(CCC)c1nn2c(=O)c(C(=O)NCc3cccc(OC)c3)cnc2s1	-13%	-17%	nt	nt
CCCCOc1ccc(S(=O)(=O)Nc2ccc(-c3ccc(N4CCC(C)CC4)nn3)cc2)cc1	-1%	10%	nt	nt
CC(C(=O)NC1C(=O)N2C(C(=O)O)=C(CSc3nnnn3C)CSC12)n1cc(Br)cn1 (stereo not given)	0.56µM*	-2%	-3	16
O=C(CN1C(=O)/C(=C/c2ccco2)SC1=S)NC1CCS(=O)(=O)C1 (stereo not given)	20µM*	-5%	-18	1
O=C(NCC1CCCO1)Nc1ccc(Cl)cc1 (stereo not given)	-17%	41%	74*	44*
Fc1ccccc1CSc1nc2ncc(Br)cc2[nH]1	0%	14%	27	22*
O=C(c1ccccc1)c1ccc(OCCO)cc1	0%	55%	38*	16
CCS(=O)(=O)n1nc(-c2ccc(OC)cc2)nc1N	0%	1%	23	23*
CC(C(=O)NCc1ccccc1F)n1ccc2cc(S(=O)(=O)N3CCCC3)ccc21 (stereo not given)	5%	?	nt	nt

Compound activity from PubChem BioAssay.
